Compound activity: PubChem, National Center for Advancing Translational Sciences (NCATS)
Gal4-VP16 FLuc – Gal4-VP16 reporter inhibition counter-screen; Potency, µM (titrated, usually from 53.6 µM), inactives show top-dose activity, negative = inhibition, usual class: inhibitors; hit rate 3.5% among 310,000; Drosophila S2 Gal4-VP16 UAS-luciferase, luminescence, 20 h;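 further: Gal4-VP16 expression switched on by copper sulfate through the metallothionein promoter; potency means the concentration at half of the fitted maximal effect; nearly all actives have a fitted effect of over 50% in size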
TSHR antagonist – blocks TSH signaling through the human TSH receptor; TSHR-expressing cells, TSH-stimulated cAMP HTRF, 2 h; hits give low values; activity change, negative = inhibition, % at 11.5 µM; hit rate 0.2% among 330,000;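 active means activity change below a set negative limit, meaning inhibition stronger than a set level, cut at about -70% in these data; inconclusive means activity change between two set negative limits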
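Inhibition of cAMP made by TSHR-expressing cells under TSH stimulation (4nM final, EC80; 2 h, 37 deg C) is quantified with a one-step lysis HTRF kit, anti-cAMP cryptate versus cAMP-d2.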
RORg inh – ROR gamma (mouse) transcription inhibition. Drosophila S2 Gal4-RORgamma UAS-luciferase reporter, 20 h. AID 2551. P51450. hit rate 5.4% among 310,000. Potency, µM (titrated, usually from 53.6 µM), without a hit: top-dose activity change, negative = inhibition, hits mostly inhibitors; further: potency means the concentration at half of the fitted maximal effect; nearly all actives have a fitted effect of over 60% in size
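Luminescence from a UAS-regulated Photinus luciferase reporter in stably transfected Drosophila Schneider cells is measured; decreased signal marks ROR gamma inhibition. Fusion expression is induced by 700 uM copper sulfate for 20 hr.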
B2AR arrestin – agonists driving beta-arrestin recruitment to human beta2-adrenergic receptor; P07550; beta-arrestin recruitment to beta2AR, cell-based reporter; Potency, µM (series often up to 46.1 µM), without a hit: top-dose activation, usual class: activators; hit rate 0.02% among 330,000; AID 492947;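 further: potency means the concentration at half of the fitted maximal effect; 0% = DMSO controls and full agonism = EC100 isoproterenol or metaproterenol; nearly all actives have a fitted effect of over 65% in size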
Target sequence (P07550 whole entry, looked up): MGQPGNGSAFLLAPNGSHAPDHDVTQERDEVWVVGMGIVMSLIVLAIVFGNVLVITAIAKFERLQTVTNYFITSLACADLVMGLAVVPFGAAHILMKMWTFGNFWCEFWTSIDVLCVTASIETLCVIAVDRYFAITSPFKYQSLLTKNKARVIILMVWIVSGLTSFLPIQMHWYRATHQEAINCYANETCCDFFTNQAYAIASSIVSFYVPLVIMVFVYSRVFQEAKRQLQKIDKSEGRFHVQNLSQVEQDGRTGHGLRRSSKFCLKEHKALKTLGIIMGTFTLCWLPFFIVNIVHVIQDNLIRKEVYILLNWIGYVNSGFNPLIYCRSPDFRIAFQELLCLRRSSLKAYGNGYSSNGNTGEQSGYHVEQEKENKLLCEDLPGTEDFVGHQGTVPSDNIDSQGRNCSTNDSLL
ELG1 repair inh – ELG1-dependent DNA repair inhibition | Potency, µM (series often up to 46.1 µM), inactives show top-dose activity change, negative = inhibition, most hits filed as inhibitors | HEK293T ELG1-luciferase reporter, luminescence, 16 h; DNA damage induced by 5-fluorouridine | hit rate 2.3% among 330,000; further: potency means the concentration at half of the fitted maximal effect; nearly all actives have a fitted effect of over 55% in size
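HEK293T cells expressing luciferase-tagged ELG1 (2,000/well) received 5-Fluorouridine plus compound or DMSO for 16 hr at 37 °C. Luciferase was read by ONE-Glo luminescence after 30 min at room temperature.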
Active calls of the source: *; ? = inconclusive; / = no result shown; ! = a repeat was not active; [ ] = dose if it differs, or a comment. In the library only some 7.5% were active in any assay of this set; here they are far more common. Unless noted, the call rests on the fitted dose curve; in most records, active means well fitted curve in the direction sought with a large enough effect; inconclusive means small, poorly fitted or top-dose-only effect, or another doubt; inactive means no such curve, though single readings can be large; an effect the other way counts as inactive or inconclusive. Unless noted, on the % scale 0 is the no-effect control and ±100 the full control effect.

SMILES	Gal4-VP16 FLuc	TSHR antagonist	RORg inh	B2AR arrestin	ELG1 repair inh
Cc1cc(-n2nnc3ccccc32)nc2ccccc12	-1.8%	-23.9	-6.3%	0.0%	?
CCCn1nc(C(=O)N2CCN(S(=O)(=O)c3ccc(C)c(C)c3)CC2)c2ccccc2c1=O	/	-7.2	/	-0.7%	23.1µM*
O=C1N/C(=C/c2ccc(N3CCOCC3)o2)C(=O)N1c1cccc(Cl)c1	4.47µM*	-20.5	3.55µM*	-0.2%	?
FC(F)(F)c1cc(NC2CCCCC2)ccn1	-8.9%	-3.5	?	0.3%	8.2µM*
CC(C)NC(=O)CS(=O)(=O)c1ccccc1	-12.2%	-4.3	-13.1%	0.3%	-0.4%
CCC(=O)N1CCC2(CC1)Oc1ccc(F)cc1C(=O)C21CC(c2ccc(Cl)cc2)=NO1 (centres undefined)	-3.1%	-11.9	31.9%	0.7%	-5.1%
COc1ccc(C)cc1NC(=O)c1nnn(Cc2cc(C)ccc2C)c1N	0.0%	15.5	23.6%	0.2%	25.5%
Cc1cccc(Cn2c(C)nc3c(N)c(C)c(C)cc32)c1	?	-5.0	12.6µM*	0.2%	?
COc1ccc(C(=O)Nc2ccc(-c3ccc(C)o3)cc2)cc1S(=O)(=O)N1CCOCC1	?	?	?	-1.0%	14.6µM*
Cc1sc(N/N=C/C=C/c2ccccc2)nc1-c1ccccc1	?	3.0	3.55µM*	-0.2%	1.7%
O=C(NC(=O)N1CCN(c2cccc(Cl)c2)CC1)c1ccc(Cl)cc1	?	-5.5	15.8µM*	-0.3%	4.1%
COc1ccc(Nc2nc(-c3ccc4c(c3)NC(=O)CO4)cs2)cc1	6.8%	4.1	43.1%	-0.1%	16.4µM*
O=C(OCc1ccccc1)c1cccnc1	2.7%	/	1.4%[10 µM]	/	/
CCN(CC)S(=O)(=O)c1ccc(C)c(NC(=S)NC2CCCCC2)c1	?	-9.2	10µM*	-0.1%	?
COc1ccc(CN2CCN(C(=O)C3CCC(CNS(=O)(=O)c4ccc(C)cc4)CC3)CC2)c(OC)c1OC (centres undefined)	-0.7%	1.8	28.9%	-0.1%	11.6µM*
COc1ccc(C(=O)NCC(=O)OCc2nc(N)nc(Nc3ccccc3C)n2)cc1	/	2.3	/	0.2%	-2.6%
CN(C(=O)c1ccc(NC(=O)Cc2cccc(NC(=O)C3CCN(C(=O)C4CCCCC4)CC3)c2)cc1)C1CCCC1	/	-22.7	/	0.4%	-23.6%
CC1CCN(CCc2nc3cc(NC(=O)COc4ccccc4)ccc3n2C)CC1	-0.9%	-3.3	3.2%	-0.9%	15.0%
O=C(NCc1ccco1)/C(=C\c1ccc(F)cc1)NC(=O)c1ccco1	-14.2%	7.0	-15.4%	-0.8%	?
CC(C)(C)c1ccc2c(c1)OC(C(=O)N/N=C\c1ccccn1)CO2 (centres undefined)	17.8µM*	-9.5	?	-0.4%	5.8%
N#CCC(=O)NNC(=S)Nc1ccccc1C(F)(F)F	?	-5.6	11.2µM*	0.0%	?
CCOC(=O)c1[nH]c2ccc(OC)cc2c1NC(=O)CN1CCc2ccccc2C1	2.4%	-10.0	17.3%	0.3%	16.4µM*
Cc1cccc(/C=N/NC(=O)c2ccccc2OCc2cccc(Br)c2)n1	?	2.3	15.8µM*	-0.4%	16.4µM*
Cc1nc(NCCO)c2nc(-c3ccccc3)n(CCN(C)C)c2n1	0.9%	/	-35.3%	/	/
Cc1ccc(C(=O)CC(=O)c2ccc(C)cc2O)cc1	?	-2.8	8.91µM*	-0.3%	?
SMILES	Gal4-VP16 FLuc	TSHR antagonist	RORg inh	B2AR arrestin	ELG1 repair inh
O=C(CN1C(=O)NC2(CCCC2)C1=O)OCc1cc(=O)n2cc(Br)ccc2n1	-92.6%	-6.3	3.16µM*	-0.9%	15.3%
CC(C)(C)C(=O)NC(=S)NCCc1ccccc1	?	-44.3	8.91µM*	0.0%	?
Cc1ccc(-c2cc(C(F)(F)F)nc(SCC(=O)c3cccc([N+](=O)[O-])c3)n2)cc1	-3.6%	-13.6	-1.6%	-0.6%	18.4µM*
Oc1cccc2ccc(Nc3ccccn3)nc12	2.3%	-5.3	12.3%	0.0%	?
O=C1N/C(=N/c2ccccn2)SC1Cc1ccccc1 (centres undefined)	2.51µM*	10.2	0.891µM*	0.4%	?
CCOc1ccc(Cc2nccc3cc(OCC)c(OCC)cc23)cc1OCC	15.8µM*!	/	-1.2%	/	/
COc1ccc(NC(=O)CN(C)CC(=O)c2[nH]c(C)c(C(C)=O)c2C)cc1	/	-5.5	/	-1.1%	-9.0%
Cc1ccc(S(=O)(=O)Nc2ccc(O)c3cccnc23)cc1	?	14.9	10µM*	-0.5%	18.3µM*
Clc1ccc(CSc2nnc(-c3ccc4c(c3)OCO4)o2)cc1	9.8%	-22.1	35.0%	-0.9%	0.4%
COc1ncc2nc(-c3ccc(F)cc3)c(=O)n(Cc3ccc(F)cc3)c2n1	-15.5%	/	-33.6%	/	/
COc1cc(CC(=O)Nc2nccs2)cc(OC)c1OC	-8.3%	-5.0	-13.0%	0.0%	-9.5%
CC(C)CC(CSc1ccc(Br)cc1)N1CCN(CCc2ccccc2)CCC1=O (centres undefined)	-11.9%	/	33.0%	/	/
CC(c1n[nH]c(=S)n1Cc1ccccc1)N(C)C (centres undefined)	?	5.7	1.78µM*	0.5%	2.1%
Cc1ccc(C(=O)CC(=O)c2cc(Cl)ccc2O)cc1	10µM*	5.4	?	-0.2%	?
Cc1ccc(S(=O)(=O)Nc2ccc(C(=O)Nc3cc(C)on3)cc2)cc1	17.2%	-12.7	-4.5%	-1.1%	-10.7%
Cc1ccc(-c2[nH]c(-c3ccc(C(=O)O)cc3)nc2-c2ccccc2)cc1	-7.0%	-22.4	26.9%	-0.8%	14.4%
Cc1ccccc1NC(=S)NCCC(c1ccccc1)c1ccccc1	12.6µM*	2.4	5.01µM*	-0.7%	-2.0%
CCn1c(-c2cccnc2)n[nH]c1=S	-9.9%	13.1	?	-0.7%	-7.8%
COc1ccc(-c2ocnc2C(=O)Nc2ccccc2N2CCCCC2)cc1	-2.3%	-23.3	8.6%	-1.0%	-9.8%
CCOc1ccc(C[C@H]2NC(=O)CCSSC[C@@H](C(=O)N3CCC[C@H]3C(=O)N[C@@H](CCCN)C(=O)NCC(N)=O)NC(=O)[C@H](CC(N)=O)NC(=O)[C@H]([C@@H](C)O)NC(=O)[C@H]([C@@H](C)CC)NC2=O)cc1	-5.7%	/	-1.8%	/	/
Cc1ccc(C)c(NC(=O)CCC(=O)N/N=C/c2cc([N+](=O)[O-])ccc2O)c1	?	-15.8	5.62µM*	-0.4%	13µM*
NCCC[C@@H](CC(=O)N[C@@H]1CCNC[C@H]1C(=O)N[C@H](CC(=O)N[C@@H](CCC(=O)O)CC(=O)O)Cc1ccccc1)NC(=O)C[C@H](Cc1c[nH]c2ccccc12)NC(=O)[C@@H]1CNCC[C@H]1N	-3.0%	/	7.2%	/	/
COc1cc2c(cc1OC)C(C(=O)c1ccc(OC)c(OC)c1O)=NCC2	-8.8%	/	0.4%	/	/
CC(C)Oc1ccc(Cn2c(-c3ccco3)n[nH]c2=S)cc1	4.47µM*	2.8	2.82µM*	-0.7%	18.7%
O=C(N/N=C/c1cccnc1)c1ccc([N+](=O)[O-])cc1Cl	1.9%	3.1	-33.5%	0.1%	13.3%
CC(C)(C)c1ccc(-c2noc(CCC(=O)NCC3CCCO3)n2)cc1 (centres undefined)	10µM*	-6.3	1µM*	0.1%	?
